An excerpt weighted towards active compounds, which were near 4.7% of everything screened.
ADAM17 inh: inhibits human ADAM17 | P78536 | recombinant ADAM17, EDANS/DABCYL FRET peptide cleavage | inhibition, % at 6.95 µM | actives 0.83% (n = 370,000);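 active = inhibition above the mean of compounds lying between control limits plus 3 SD, set per campaign, cut at about 8.5% in these data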;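 note: 0% = DMSO-only wells as the low control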
MPTP inh: blocks calcium-induced mitochondrial swelling | isolated mouse mitochondria, Ca2+ swelling absorbance, 30 min | inhibition, % at 10 µM | actives 1.4% (n = 360,000);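 active = inhibition of 50% or more, scaled per plate between neutral and stimulator controls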;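 note: 0% = DMSO wells given calcium and 100% = 1 mM EGTA wells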
Pemphigus Ab inh: inhibitors of pemphigus antibody binding to human desmoglein-3 | P32926 | DSG3-coupled beads, scFv-anti-DSG3-GFP binding, flow cytometry; stronger effect = lower value | binding (percent of control), % at 10 µM | actives 0.48% (n = 310,000) | AID 588358;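 active = binding more than 3 SD below its plate's average and above zero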;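 note: hits lower antibody fragment binding to DSG3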
Target sequence (P32926 whole entry, looked up, the tested form may be a part): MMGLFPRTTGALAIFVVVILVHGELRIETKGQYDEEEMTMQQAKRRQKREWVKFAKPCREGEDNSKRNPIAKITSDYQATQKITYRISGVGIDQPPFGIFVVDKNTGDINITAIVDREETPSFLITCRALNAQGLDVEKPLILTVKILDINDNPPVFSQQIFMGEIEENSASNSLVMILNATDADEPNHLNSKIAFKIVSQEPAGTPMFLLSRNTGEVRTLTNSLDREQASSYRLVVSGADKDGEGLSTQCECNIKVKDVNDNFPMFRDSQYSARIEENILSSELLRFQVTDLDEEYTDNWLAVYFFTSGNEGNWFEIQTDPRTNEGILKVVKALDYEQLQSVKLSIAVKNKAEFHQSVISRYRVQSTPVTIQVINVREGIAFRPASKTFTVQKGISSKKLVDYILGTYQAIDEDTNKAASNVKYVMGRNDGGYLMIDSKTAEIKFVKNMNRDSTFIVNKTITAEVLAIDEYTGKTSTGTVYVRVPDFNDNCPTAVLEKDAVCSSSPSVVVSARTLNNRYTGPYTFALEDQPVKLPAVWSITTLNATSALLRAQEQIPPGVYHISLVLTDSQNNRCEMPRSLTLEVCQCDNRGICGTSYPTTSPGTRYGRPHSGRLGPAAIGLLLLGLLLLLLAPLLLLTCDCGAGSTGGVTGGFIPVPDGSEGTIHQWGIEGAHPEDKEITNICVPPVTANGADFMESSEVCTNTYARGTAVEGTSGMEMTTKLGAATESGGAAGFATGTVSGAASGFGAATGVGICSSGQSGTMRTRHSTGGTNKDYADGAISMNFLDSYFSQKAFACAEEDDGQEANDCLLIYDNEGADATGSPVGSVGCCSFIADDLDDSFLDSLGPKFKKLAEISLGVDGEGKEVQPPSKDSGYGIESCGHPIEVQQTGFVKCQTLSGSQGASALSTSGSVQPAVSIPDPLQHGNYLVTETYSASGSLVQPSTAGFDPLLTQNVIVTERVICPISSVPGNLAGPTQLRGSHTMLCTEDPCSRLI
rCAG RNA binder: binds r(CAG) RNA repeats; r(CAG) RNA repeat, TO-PRO-1 dye displacement fluorescence; inhibition, % at 3 µM; actives 1.3% (n = 370,000); AID 651821;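 active = inhibition above the plate cutoff, the mean of all test compounds on that plate plus 3 SD, cut at about 35% in these data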;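 note: 0% = DMSO alone and 100% = 100 µM mitoxantrone as full dye displacement; higher means more dye released from RNA so lower well fluorescence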
ADAM10 inh: ADAM10 inhibition, QFRET primary screen | recombinant ADAM10, EDANS/DABCYL FRET peptide cleavage, 3 h | inhibition, % at 7 µM | actives 0.62% (n = 370,000) | AID 720582;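 active = inhibition above a per-campaign cutoff equal to the mean of compounds falling between control-based bounds plus 3 SD, cut at about 20% in these data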;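 note: 0% = DMSO wells while the 100% control is not disclosed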
KLK7 zymogen act: proKLK7 (human) activation, primary screen. P49862. purified proKLK7, EDANS-DABCYL substrate fluorescence; 100% is mature enzyme control, 0% vehicle. activation, % at 7 µM. actives 0.9% (n = 370,000). AID 652039;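 active = activation above the mean of all tested compounds plus 3 SD, computed per campaign excluding outliers beyond control limits, cut at about 13% in these data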
Rh123 counter: membrane potential counter-screen of mitochondrial pore inhibitors; shares compounds with MPTP inh; actives 78% (n = 5,000); isolated mitochondria, Rhodamine 123 fluorescence; AID 624504; inhibition, % at 10 µM; in the data active = inhibition above about 22%;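 note: 0% = DMSO vehicle and 100% = positive control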
MPTP abs DR: MPTP inhibition, dose response swelling confirmation. IC50, µM. actives 58% (n = 780). isolated mitochondria swelling, absorbance. AID 651561. shares compounds with MPTP inh; in the data active = IC50 below about 20 µM
MPTP cs DR: MPTP inhibitor counter-screen activity, dose response; shares compounds with MPTP inh; isolated mitochondria counterscreen, fluorescence read-out; IC50, µM; actives 49% (n = 780); in the data active = IC50 below about 80 µM
* marks the source's active call; other numbers are inactive results; i = inactive; / = no result given.

SMILES | ADAM17 inh | MPTP inh | Pemphigus Ab inh | rCAG RNA binder | ADAM10 inh | KLK7 zymogen act | Rh123 counter | others
Cc1ccc(C)c(NC(=S)NNC(=O)c2cc3c(s2)CCC(C)C3)c1 (stereo not drawn) | 0 | 12 | 105 | 31 | -21 | 0 | /
CCOC(=O)c1c(-c2cccs2)csc1NC(=O)CC(C)C | -3 | 57* | 79 | -3 | 10 | 0 | -1 | MPTP abs DR=>100;MPTP cs DR=>80
COC(=O)[C@@]12CCCCC=C1N(CCc1ccc(Cl)cc1)C(=O)[C@H]2CC(=O)NCc1cccc2ccccc12 | -2 | / | / | 14 | 5 | -1 | /
N#C/C(=N\O)c1nc2ccccc2s1 | -6 | 1 | 99 | 2 | -7 | -1 | /
Cc1cccc(OCC(=O)Nc2nc3ccc([N+](=O)[O-])cc3s2)c1C | -1 | 69* | 86 | 7 | 1 | 0 | 83*
O=[N+]([O-])c1ccc(Nc2ccc3ccccc3c2)nc1 | 0 | 78* | 96 | 16 | 5 | 0 | 59*
COc1ccc(Cl)cc1NC(=O)CSc1nnc(Cc2ccc(C)cc2)c(=O)[nH]1 | -4 | 63* | 99 | 75* | -4 | 0 | 67*
COc1ccc(S(=O)(=O)Nc2ccc3c(c2)C(=O)N([C@H](C)CO)C[C@H](C)[C@H](CN(C)C(=O)Nc2ccc(F)cc2)OCCCC[C@@H](C)O3)cc1 | 5 | / | / | 11 | -8 | 1 | /
Cc1ccc(S(=O)(=O)c2nc(S(=O)(=O)c3ccccc3)sc2N2CCN(C)CC2)cc1 | 2 | 1 | 112 | -4 | -4 | 1 | /
O=C(Nc1ccc(N2CCOCC2)cc1)C1CC(=O)N(c2ccccc2)C1 (stereo not drawn) | -1 | 1 | 90 | -3 | 7 | 0 | /
CCC(C(=O)N1CCN(S(C)(=O)=O)CC1)c1ccccc1 (stereo not drawn) | -5 | -1 | 105 | -5 | 2 | 0 | /
Oc1ccc(/C=N\Nc2cc(N3CCOCC3)nc(N3CCOCC3)n2)c(O)c1 | -1 | 0 | 114 | 11 | -31 | -1 | /
Cc1cc(Nc2cccc(F)c2)nc(NCc2ccccc2)n1 | 5 | 92* | 108 | 1 | 17 | -1 | 73*
CC(C)(C)NC(=O)c1ccc(COCC(F)(F)F)o1 | 1 | -1 | 94 | -5 | -11 | 0 | /
O=[N+]([O-])c1ccc2nc(-c3ccc(Cl)cc3)[nH]c2c1 | -22 | 92* | 91 | 18 | -85 | 0 | 86*
Cc1nn(C)cc1C(=O)Nc1cc(Oc2ccc(Cl)cc2)cc([N+](=O)[O-])c1 | / | 4 | 97 | / | / | / | /
COc1ccc(C(=O)NCCN2CCC(n3c(=O)[nH]c4ccccc43)CC2)cc1F | -1 | 1 | / | -1 | -6 | 1 | /
COc1ccc(O)c(/C=N/NC(=S)Nc2cccc(S(=O)(=O)N(C)C)c2)c1 | -46 | 51* | 98 | 22 | -130 | 3 | 83*
O=C(Cc1ccc2c(c1)CCCC2)Nc1ccccc1Br | -4 | 0 | 98 | -4 | -1 | 0 | /
O=C1c2ccccc2NC(c2ccccc2Br)N1CCCN1CCOCC1 (stereo not drawn) | -153 | 0 | 99 | -3 | i | 6 | /
COc1cccc(-c2cc3nc(NCc4ccccc4F)n(C)c(=O)c3s2)c1 | -6 | 1 | / | 9 | -24 | -1 | /
CCOC(=O)Cc1csc(NC(=O)Nc2ccc(OC(F)(F)F)cc2)n1 | -3 | 84* | 112 | 23 | 1 | 0 | 68*
Cc1ccc(S(=O)(=O)c2nnn3c2nc(Nc2cccc(C)c2)c2ccccc23)cc1 | -3 | 65* | 100 | -2 | -6 | -1 | 25*
COc1cc(C2C(c3ccccc3)C(c3cc(OC)cc(=O)o3)C2c2ccccc2)oc(=O)c1 (stereo not drawn) | -3 | -1 | 99 | -4 | -8 | 0 | /
CC(C)C(=O)N1CCC(CN=CC2=C(O)CC(C)(C)CC2=O)CC1 | -6 | 69* | 112 | -1 | -12 | 0 | 113*
SMILES | ADAM17 inh | MPTP inh | Pemphigus Ab inh | rCAG RNA binder | ADAM10 inh | KLK7 zymogen act | Rh123 counter | others
Cc1ccc(-n2cc(C(=O)c3cc(Cl)ccc3O)cc(C#N)c2=O)cc1 | -12 | 93* | 98 | 27 | -16 | 0 | 84*
O=[N+]([O-])c1ccc2nc(C3CCCCC3)[nH]c2c1 | -1 | 14 | 94 | -1 | 3 | 0 | /
O=C(Nc1ccc(Cl)cc1)OCc1ccccn1 | -7 | 91* | / | -1 | -1 | 0 | 85*
Cc1nn(-c2ccccc2)c(N2CCCC2)c1/C=N/O | / | 50* | 101 | / | / | / | 0 | MPTP abs DR=>100;MPTP cs DR=>80
COc1cc(/C=C2\SC(=S)N(NC(=O)c3ccc(O)cc3)C2=O)ccc1O | 0 | 17 | 83 | 17 | -3 | 0 | /
O=C(/C=C/c1ccc([N+](=O)[O-])cc1)c1cccs1 | -2 | 0 | 101 | -1 | 13 | -1 | /
COc1cc(/C=N/NC(=O)c2nnn(-c3nonc3N)c2C(C)C)ccc1OCc1ccc(F)cc1 | 3 | 62* | / | 5 | 2 | 9 | 56*
Cc1ccccc1-c1nn(-c2ccc(F)cc2F)cc1CNCCCN(C)C | -5 | 87* | 117 | 1 | -7 | -1 | -12
C[C@@H]1[C@@H](O)C[C@@]2(C[C@H](O)c3cc(Cl)ccc3O2)O[C@H]1c1ccccc1Cl | 6 | / | / | 2 | 6 | 0 | /
COc1ccc(NC(=O)C2Cc3c(-c4cccc(F)c4)ccnc3O2)cc1OC (stereo not drawn) | -3 | 68* | / | 1 | 0 | -1 | 65*
OC(c1cc(-c2cccc(Cl)c2)nc2ccccc12)C1CCCCN1 (stereo not drawn) | -3 | 82* | 95 | 28 | -3 | 0 | -19 | MPTP abs DR=3.6*;MPTP cs DR=29*
CN1CCN(c2ccc3c(c2)Oc2ccccc2CN(Cc2cn(Cc4ccccc4C(F)(F)F)nn2)S3(=O)=O)CC1 | -1 | / | / | 6 | 0 | 1 | /
COc1cc(C(=O)NCCc2ccc(F)cc2)ccc1OCC(=O)N1CCOCC1 | / | -2 | 86* | / | / | / | /
Cc1cc(NC(=O)CSCC(=O)N(c2ccc(F)cc2)C(C(=O)NC2CCCCC2)c2ccc(O)c(O)c2)no1 (stereo not drawn) | 3 | 1 | 105 | 4 | 8 | 0 | /
COc1ccc(C(=O)Nc2cc(OC)c(Cl)cc2Cl)cc1 | 0 | 1 | 79 | -5 | 0 | 0 | /
CC(C)N1CCC2(CC1)N=C(c1ccc3c(c1)OCO3)CC(c1cc(Cl)ccc1O)N2 (stereo not drawn) | 5 | 69* | 101 | 26 | 9 | -1 | -6
N/C(=N\NC(=O)c1ccccc1)c1cc2ccccc2oc1=O | -9 | 2 | 110 | 1 | -24 | -1 | /
CCOc1ccc(/C=N/NC(=O)c2nnn(-c3nonc3N)c2COc2ccc(F)cc2)cc1 | -6 | 5 | / | 3 | -4 | -1 | /
Cc1ccc(-n2c(C)cc(C3=NNC(=NC4CC4)SC3)c2C)cc1C | 9.5* | 79* | 107 | 4 | 5 | -1 | 83*
